# PubChem BioAssay (NCI)
# This is part of a sample that, as a whole, favours compounds with a hit. Of some 83,000 tested, about 20% had one in any assay.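 Results are percent growth after 48 hours of single-concentration exposure. 100 means growth as in untreated cells, lower positive values show inhibition; negative values down to -100 show cell death.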 A number with no mark means an inactive call. Activity calls are given as the source filed them. The calls were made as follows: active = growth percent below 10; inactive = the rest.
# Experiments:
# Test in all cases: NCI-60 one-dose screen, 48 h (100 = growth as untreated, 0 = no growth, -100 = all killed)
# NCI-H23 lung = conditions: 10 µM unless noted
# NCI-H226 lung = conditions: 10 µM unless noted
# NCI-H322M lung = conditions: 10 µM unless noted
# HOP-62 NSCLC = conditions: 10 µM unless noted
# NCI-H460 lung = conditions: 10 µM unless noted
# HOP-92 NSCLC = conditions: 10 µM unless noted
# NCI-H522 lung = conditions: 10 µM unless noted
# A549/ATCC NSCLC = conditions: 10 µM unless noted
# 786-0 renal = conditions: 10 µM unless noted
# COLO 205 colon = conditions: 10 µM unless noted
# DU-145 prostate = conditions: 10 µM unless noted
# K-562 leukemia = conditions: 10 µM unless noted
# MALME-3M melanoma = conditions: 10 µM unless noted
# RXF 393 renal = conditions: 10 µM unless noted
# SF-268 CNS = conditions: 10 µM unless noted
# SF-295 CNS = conditions: 10 µM unless noted
# SF-539 CNS = conditions: 10 µM unless noted
# M14 melanoma = conditions: 10 µM unless noted
# UACC-257 melanoma = conditions: 10 µM
# MDA-MB-231 breast = conditions: 10 µM unless noted
Compound,growth (NCI-H23 lung),growth (NCI-H226 lung),growth (NCI-H322M lung),growth (HOP-62 NSCLC),growth (NCI-H460 lung),growth (HOP-92 NSCLC),growth (NCI-H522 lung),growth (A549/ATCC NSCLC),growth (786-0 renal),growth (COLO 205 colon),growth (DU-145 prostate),growth (K-562 leukemia),growth (MALME-3M melanoma),growth (RXF 393 renal),growth (SF-268 CNS),growth (SF-295 CNS),growth (SF-539 CNS),growth (M14 melanoma),growth (UACC-257 melanoma) [%],growth (MDA-MB-231 breast)
CCC(c1ccc(OC)cc1)C(CC)c1ccc(O)c(CN2CCCC2)c1 (stereo unspecified),9.32% (active),31.7%,14.4%,30.9%,-47.2% (active),-34.7% (active),22.8%,33.1%,4.61% (active),-85% (active),43.3%,-32.1% (active),-56.1% (active),-31.1% (active),21.2%,-51.2% (active),-18.9% (active),-47.4% (active),,
NC(=S)NN=C1CCCCC1,89.5%,87.5%,99.3%,91.9%,97.8%,92.1%,70.3%,84.7%,106%,93.2%,95.1%,40.1%,91.6%,109%,93.5%,92.8%,99.7%,81.2%,73.3,
COc1cc2oc(-c3cccc(NC(=O)Nc4ccc5c(c4)OCO5)c3)cc(=O)c2c(OC)c1OC,64.5%,87.6%,79.4%,63.2%,37.7%,17.2%,41.5%,61%,65.1%,75.8%,65.4%,41.9%,75.7%,,75.6%,60%,81.8%,-9.91% (active),,61.3%
Cc1cc(C(=O)CSc2nc3ccccc3c(=O)[nH]2)c(C)n1C,97.7%,97.8%,100%,93.5%,113%,73.1%,98.9%,43.2%,91.9%,109%,102%,110%,87.5%,,110%,81.9%,90.2%,112%,,90.4%
CCN(Cc1ccccc1)c1ccc(SC#N)cc1,80.6%,112%,91.6%,118%,90%,53.4%,-26.7% (active),102%,73.4%,50.4%,98.3%,41%,88%,47.6%,83.8%,95.3%,82.2%,89.2%,107,
NC(C(=O)O)C(O)c1ccc(OCc2ccccc2)c(OCc2ccccc2)c1 (stereo unspecified),96.3%,99.2%,109%,88.7%,108%,73.8%,93.5%,93.4%,98.7%,106%,107%,95.6%,114%,100%,97.4%,97.8%,97.2%,97.4%,,
COc1ccc(OC)c(NC(=O)c2cc(S(=O)(=O)N3CCc4ccccc43)ccc2OC)c1,86.7%,92.1%,109%,100%,108%,74.5%,78.6%,78.9%,89.8%,87.5%,84.9%,103%,111%,,95.9%,73.4%,82.9%,98.8%,,71.8%
Clc1nc2ccccc2nc1CI,86%,68.2%,89.9%,105%,108%,90.9%,3.79% (active),117%,101%,120%,109%,21.3%,49.5%,94.9%,113%,95.8%,97.8%,55.3%,119,
COc1ccc(/C=C2\Oc3cc(OCCN4CCCC4)ccc3C2=O)c(OC)c1,88.5%,97.8%,101%,84.3%,93.9%,79.7%,104%,99.4%,88.2%,92.8%,90.8%,2.26% (active),102%,,95.1%,100%,87.4%,98.9%,,88.7%
COC(=O)c1ccc2nc(-c3cc4ccccc4n3C)n(CCCCOc3cc4c(cc3OC)C(=O)N3CCC[C@H]3C=N4)c2c1,7.22% (active),-31.8% (active),-38.1% (active),15.6%,-25.9% (active),-28.5% (active),-28.1% (active),-11.8% (active),8.78% (active),-39.4% (active),22.1%,44.6%,-80.1% (active),,1.79% (active),-26.7% (active),-13.8% (active),-12.7% (active),,-14.7% (active)
CCCCCCc1nc2c(c(C)nn2-c2ccccc2)c2c1CCCCC2,100%,89.2%,110%,91.3%,110%,91.5%,93.2%,103%,108%,107%,108%,111%,105%,115%,105%,103%,105%,118%,93.3,
CCN1C(=O)N(CC)C2C1NN=c1s/c(=C\c3cccc(F)c3)c(=O)n12 (stereo unspecified),33.9%,105%,49.6%,42.2%,1.33% (active),29.6%,-0.955% (active),27%,12.2%,-5.47% (active),5.59% (active),8.99% (active),48.7%,,58.3%,9.94% (active),-9.53% (active),47.6%,,25.8%
CCCCCCCCCCCCCCCCCCOc1cccc(CCOP(=O)(O)OCC[N+](C)(C)C)c1,96.3%,95.3%,105%,72.2%,60.7%,72.9%,72%,84.9%,91.2%,97.4%,95.9%,116%,101%,,68%,87.2%,95.1%,93.4%,,95.5%
CCN1C(=O)N(CC)C2C1NN=c1s/c(=C3\C(=O)N(C4CCCC4)c4ccccc43)c(=O)n12 (stereo unspecified),20.1%,99.8%,53%,8.41% (active),-1.48% (active),28.1%,-5.34% (active),25.3%,14.1%,-29.2% (active),7.65% (active),4.67% (active),57.4%,,43.4%,-6.11% (active),-39.3% (active),2.66% (active),,19.7%
Clc1ccc(-c2nc(-c3ccco3)cn3ccnc23)cc1,61%,46.3%,11.4%,31.4%,14.5%,34.7%,61.5%,-1.62% (active),-41.1% (active),75%,67.3%,68.9%,77%,41.6%,64.3%,15.1%,62.2%,97.4%,75.2,
CCCn1c(=S)sc2c(Cl)nc(C)nc21,110%,91.6%,93.6%,104%,88.5%,99.3%,33%,117%,106%,43.5%,124%,103%,104%,,98.5%,101%,93.3%,101%,,89.1%
C/C1=C\CCC2(C)OC2CC2CCC(C)(O)C(CC1)C2(C)C (stereo unspecified),99%,107%,96.5%,101%,106%,-16.4% (active),88%,98%,98.9%,109%,96.1%,104%,93.5%,,103%,55.5%,88.1%,98.7%,,105%
